Results from PubChem BioAssay (NCATS).
Records with an inconclusive call do not appear. Active and inactive are the calls of the source. Calls follow the shape of the dose curve; as a rule, active = well fitted curve in the direction sought with a large enough effect; inconclusive = small, poorly fitted or top-dose-only effect, or another doubt; inactive = no such curve, though single readings can be large; an effect the other way counts as inactive or inconclusive.

How the values were obtained:
[1] = molecular target: Glutathione peroxidase 1 (Homo sapiens) (UniProt P07203); experiment: Primary qHTS Assay for Inhibitors of Recombinant Selenoprotein Glutathione Peroxidase 1 (GPX1) (AID 1845191); also: nearly all actives have a fitted effect of over 65% in size; as to activity, negative = inhibition: % is scaled to controls: 0 for no effect and ±100 for the full control effect
Outline: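 GR-coupled readout: NADPH consumption tracked by fluorescence, ex 340/em 450 nm, at t=0 and after 15 min at RT. Final mix 10 nM GPX1, 1 mM GSH, 0.5 mM CHP, 0.5 mM NADPH, 100 nM GR, 0.01% BSA, following 30 min enzyme–compound preincubation.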

[2] = molecular target: Phospholipid hydroperoxide glutathione peroxidase GPX4 (Homo sapiens) (UniProt P36969); experiment: Primary qHTS Assay for Inhibitors of Recombinant Selenoprotein Glutathione Peroxidase 4 (GPX4) (AID 1845192); also: nearly all actives have a fitted effect of over 65% in size; as to activity change, negative = inhibition: series mostly up to about 50 µM; % is scaled to controls: 0 for no effect and ±100 for the full control effect
Outline: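 Steps: GPX4 plus compound, 30 min RT; add GR/GSH/NADPH master mix; start with cumene hydroperoxide; read 340/450 nm fluorescence at 0 and 15 min. Finals were 200 nM GPX4, 1 mM GSH, 0.5 mM CHP, 0.5 mM NADPH, 100 nM GR.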

[3] = molecular target: Luciferin 4-monooxygenase (Photinus pyralis) (UniProt P08659); experiment: Primary firefly luciferase (FLuc) qHTS assay for identification of artifact compounds. (AID 1845220); also: nearly all actives have a fitted effect of over 60% in size;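 as to activity change, negative = inhibition: series mostly up to about 54 µM; plate controls were DMSO vehicle for no effect and no enzyme for full effect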
Outline: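 Enzymatic FLuc inhibition assay: compounds pre-exposed to luciferin/ATP (10 uM each) for 15 min, then purified P. pyralis enzyme at 10 nM added. Read-out: luminescence at 5 min.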

[4] = Primary fluorescence-based thiol-reactive (MSTI) qHTS assay for identification of artifact compounds. (AID 1845221); also: nearly all actives have a fitted effect of over 65% in size; also: potency is read from the fitted curve at half-maximal effect;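 as to activity change, negative = thiol reactive: series mostly up to about 54 µM; thiol-reactive compounds lower the probe fluorescence signal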
Outline: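 Curve-fitted percent inhibition (4-parameter Hill) derived from fluorescence, Ex 525/Em 598 nm, scaled with Acetyl-MSTI and MSTI; 1 h incubation at room temperature.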

[5] = test system: Nanoluciferase (engineered Oplophorus gracilirostris luciferase); experiment: Primary Nanoluciferase (NLuc) qHTS assay for identification of artifact compounds. (AID 1845222);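 also: NLuc secreted into diluted conditioned medium of S16 cells; series mostly up to about 54 µM; 0% = DMSO and -100% = no enzyme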
Outline: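 S16 cell supernatant NLuc, 1:55; cpds qHTS; 15 min RT dark; Nano-Glo substrate 1:100, 5 min; luminescence; Hill fit of % inhibition.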

[6] = Primary redox qHTS assay for identification of artifact compounds. (AID 1845223);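 also: 0% = DMSO and 100% = reference compound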
Outline: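 Redox-cycling detection via DTT (250 uM final) oxidation coupled to Amplex Red (25 uM)/HRP (250 mU/mL) in HBSS. 15 min preincubation plus 30 min after DTT, room temperature. Ex/Em 525/598 nm; 4-parameter Hill fit against DMSO and 10 uM DA3003.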

Phospholipid hydroperoxide glutathione peroxidase GPX4 (Homo sapiens), sequence (P36969 whole entry, looked up): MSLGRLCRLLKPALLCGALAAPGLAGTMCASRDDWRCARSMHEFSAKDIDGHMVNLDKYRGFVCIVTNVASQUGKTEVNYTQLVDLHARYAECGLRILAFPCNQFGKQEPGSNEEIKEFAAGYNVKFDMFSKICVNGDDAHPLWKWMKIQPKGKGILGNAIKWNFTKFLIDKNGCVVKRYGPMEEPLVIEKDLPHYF
Glutathione peroxidase 1 (Homo sapiens), sequence (P07203 whole entry, looked up): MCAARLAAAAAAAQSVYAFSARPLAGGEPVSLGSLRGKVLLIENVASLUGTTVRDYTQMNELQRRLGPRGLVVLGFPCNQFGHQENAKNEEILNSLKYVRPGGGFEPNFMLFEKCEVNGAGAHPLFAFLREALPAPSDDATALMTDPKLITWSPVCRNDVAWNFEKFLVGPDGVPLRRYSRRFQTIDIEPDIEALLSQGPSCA

COc1ccc(C(=O)Nc2c(Cl)cncc2Cl)cc1OC1CCCC1
inactive: Potency [1] | Potency [2] | Potency [3] | Potency [4] | Potency [5] | Potency [6]

Fc1ccc(N2CCN(CCC3OCCc4ccccc43)CC2)cc1 (configuration not stated)
inactive: Potency [1] | Potency [2] | Potency [3] | Potency [4] | Potency [5]

CCCCNc1ncc(-c2ccc(CN3CCOCC3)cn2)c(NC2CCC(O)CC2)n1 (configuration not stated)
inactive: Potency [1] | Potency [2] | Potency [3] | Potency [4] | Potency [5] | Potency [6]

CC(=O)O[C@H]1CC(C)(C)CC2[C@]13CO[C@@]21CCC2[C@@]4(C)CC[C@H](O[C@@H]5OC[C@H](O[C@@H]6O[C@H](CO)[C@@H](O)[C@H](O)[C@H]6O[C@@H]6OC[C@@H](O)[C@H](O)[C@H]6O)[C@H](O)[C@H]5O[C@@H]5O[C@H](CO)[C@@H](O)[C@H](O)[C@H]5O)[C@@](C)(CO)C4CC[C@@]2(C)[C@]1(C)C[C@H]3O (some centres not stated)
inactive: Potency [1] | Potency [2] | outcome [3] inactive [at 11.6 µM] | activity change, negative = thiol reactive [4] 28.4% [at 11.5 µM] | activity, negative = inhibition [5] 2.37% [at 11.6 µM]

CCn1c(=O)n([C@H]2CCCN(c3nccc(-c4cc5ccccc5o4)n3)C2)c2ccccc21
inactive: Potency [1] | Potency [2] | Potency [3] | Potency [4] | Potency [5]

COc1c(C)cnc(Cn2cc(C#CCC(C)(C)O)c3c(Cl)nc(N)nc32)c1C
inactive: Potency [1] | Potency [2] | Potency [3] | Potency [4] | Potency [5]

CCCCC1CCC(c2nc(-c3ccncc3)no2)CC1 (configuration not stated)
inactive: Potency [1] | Potency [2] | Potency [3] | Potency [4] | Potency [5] | Potency [6]

COc1ccc(C#Cc2ccc(C(=O)N3CCC[C@@H](CO)C3)cc2)cc1
inactive: Potency [1] | Potency [2] | Potency [3] | Potency [4] | Potency [5]

CN1CCN(C2CCN(C(=O)Nc3cc(Oc4ccc(NC(=O)C5(C(=O)Nc6ccc(F)cc6)CC5)c(F)c4)ccn3)CC2)CC1
inactive: Potency [1] | Potency [2] | Potency [3] | Potency [4] | Potency [5]

CCNC(=O)C#Cc1ccc2c(C(=Nc3ccc(CN(C)C)cc3)c3ccccc3)c(O)[nH]c2c1
inactive: Potency [1] | Potency [2] | Potency [3] | Potency [4] | Potency [5]

COc1cc(N2CCC(O)CC2)ccc1Nc1nc(Nc2ccccc2S(=O)(=O)C(C)C)c2[nH]cnc2n1
inactive: Potency [1] | Potency [2] | Potency [3] | Potency [5]
active: Potency [4] 1680 nM

COc1cccc(N2CCN(C3=Nc4c(F)cccc4[C@H](CC(=O)O)N3c3cc(C(F)(F)F)ccc3OC)CC2)c1
inactive: Potency [1] | Potency [2] | Potency [3] | Potency [4] | Potency [5] | Potency [6]

C[C@]12CC[C@@H]3c4ccc(O)c(O)c4CC[C@H]3[C@@H]1CCC2=O
active: Potency [4] 947 nM
inactive: Potency [1] | Potency [2] | Potency [3] | Potency [5]

C[C@H]1CC[C@@]2(OC1)O[C@H]1CC3[C@@H]4CC[C@@H]5C[C@@H](O[C@@H]6O[C@H](CO)[C@@H](O[C@@H]7O[C@H](CO[C@@H]8OC[C@@H](O)[C@H](O)[C@H]8O)[C@@H](O[C@@H]8O[C@H](CO)[C@H](O)[C@H](O)[C@H]8O)[C@H](O)[C@H]7O)[C@H](O)[C@H]6O)CC[C@]5(C)C4CC[C@]3(C)[C@H]1[C@@H]2C (some centres not stated)
inactive: Potency [1] | Potency [2] | activity change, negative = inhibition [3] 2.09% [at 11.6 µM] | activity change, negative = thiol reactive [4] 133% [at 11.5 µM] | activity, negative = inhibition [5] 2.05% [at 11.6 µM]

OC[C@H]1O[C@@H](OC/C=C/c2ccc(O)cc2)[C@H](O)[C@@H](O)[C@@H]1O
inactive: Potency [1] | Potency [2] | Potency [3] | Potency [4] | Potency [5]

OC(c1ccc(-c2ccc(CN3CCN(Cc4ccncc4)CC3)cc2)c(F)c1)(C(F)(F)F)C(F)(F)F
inactive: Potency [1] | Potency [2] | Potency [3] | Potency [4] | Potency [5] | Potency [6]

CC/C=C\CC1C(=O)C=CC1(CCCCC1CCC(=O)O1)OC(C)=O (configuration not stated)
inactive: Potency [1] | Potency [2] | Potency [3] | Potency [4] | Potency [5] | Potency [6]

CC(C)=CCC[C@](C)(O[C@@H]1O[C@H](CO[C@@H]2OC[C@@H](O)[C@H](O)[C@H]2O)[C@@H](O)[C@H](O)[C@H]1O)[C@H]1CC[C@]2(C)[C@@H]1[C@H](O)C[C@@H]1[C@@]3(C)CC[C@H](O[C@@H]4O[C@H](CO)[C@@H](O)[C@H](O)[C@H]4O)C(C)(C)[C@@H]3CC[C@]12C
inactive: Potency [1] | Potency [2] | Potency [3] | Potency [4] | Potency [5]

C[C@@H]1C[C@H]2O[C@@]3(O[C@@H]2C(C)(C)O)C(O)[C@@]2(C)C4CCC5C(C)(C)[C@@H](O[C@H]6OC[C@H](O)[C@@H](O)[C@@H]6O)CC[C@@]56C[C@@]46CC[C@]2(C)C13 (some centres not stated)
inactive: Potency [1] | Potency [2] | Potency [3] | Potency [4] | Potency [5] | Potency [6]

CCOC(=O)N1CCC(CN(Cc2ccc(Cl)cc2)Cc2ccc([N+](=O)[O-])s2)C1 (configuration not stated)
inactive: Potency [1] | Potency [2] | Potency [3] | Potency [5]
active: Potency [4] 13400 nM
